# Screening results as filed in PubChem.
# This is a sample that favours compounds with a hit; in the whole collection about 9.3% have one here.
# HCMV inh: qHTS Assay for inhibitors of the human cytomegalovirus (HCMV); HFF cells, HCMV-luciferase reporter, 72 h; active compounds read low; activity change, negative = inhibition, % at 57.5 µM; 410,000 compounds, 4.5% hits; AID 1259415, 2018; in the data active means activity change below about -60%; inconclusive means no clear call, values can overlap the other calls; inactive means above about -39%
#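 Steps: HFFs plated, 16 h 37C; compounds added; HCMV-luciferase added to MOI 1 PFU/cell; 72 h 37C; OneGlo reagent, 5 min room temperature; luminescence read, normalized to controls.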
# Vaccinia Venus: qHTS for Stage-Specific Inhibitors of Vaccinia Orthopoxvirus: Venus Reporter Primary qHTS; Vaccinia virus Venus reporter expression, fluorescence; Potency, µM (highest dose often 36.5 µM), actives largely listed as inhibitors; 330,000 compounds, 0.46% hits; AID 720580, 2013; calls by dose curve; tested in A549 cells; further: nearly all actives have a fitted effect of over 30% in size
# HCV inhibitor: qHTS Assay for Inhibitors of Hepatitis C Virus (HCV) | 340,000 compounds, 3.4% hits | Potency, µM (top dose mostly 41.8 µM), most hits filed as inhibitors | Huh7.5.1 HCVcc-Cre infection, luciferase reporter, 44 h | AID 651820, 2012
#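 HCVcc-Cre virus at an moi near 0.5 was added right after compound to cells cultured 4 h from seeding (1,000 cells/well). Luciferase activity was determined 44 h later, 15 min after substrate addition at RT.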
# Sm TGR block: qHTS Assay for the Inhibitors of Schistosoma Mansoni Peroxiredoxins. Schistosoma mansoni thioredoxin glutathione reductase (TGR), Q962Y6. purified TGR, DTNB reduction, TNB absorbance 405 nm. Potency, µM (titrated, usually from 114 µM), hits mostly inhibitors. 360,000 compounds, 3% hits. AID 485364, 2010; further: nearly all actives have a fitted effect of over 60% in size
#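 Kinetic colorimetric format: TGR-catalysed, NADPH-driven DTNB reduction monitored via TNB absorbance. Enzyme dispensed at 20 nM; compound exposure 15 min at room temperature before reaction start.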
# VACV mCherry inh: qHTS for Stage-Specific Inhibitors of Vaccinia Orthopoxvirus: mCherry Reporter Primary qHTS; 310,000 compounds, 0.63% hits; Vaccinia virus mCherry reporter infection, fluorescence; Potency, µM (top dose mostly 36.5 µM), most hits filed as inhibitors; AID 720579, 2013; calls by dose curve; tested in A549 cells; further: nearly all actives have a fitted effect of over 35% in size
# FMDV antiviral: High Throughput Screening for Foot and Mouth Disease Virus Antivirals. FMDV antiviral cell-based qHTS. Potency, µM (top dose mostly 57.9 µM), usual class: inhibitors. 410,000 compounds, 1.2% hits; calls by dose curve; tested in HEK293T cells; further: read-out not given here; nearly all actives have a fitted effect of over 45% in size
# Numbers stand for hits; i = inactive; ? = inconclusive; nt = no result given; [ ] = remark or other dose. Unless noted, the call rests on the fitted dose curve; in most records, active means well fitted curve in the direction sought with a large enough effect; inconclusive means small, poorly fitted or top-dose-only effect, or another doubt; inactive means no such curve, though single readings can be large; an effect the other way counts as inactive or inconclusive.
SMILES,HCMV inh,Vaccinia Venus,HCV inhibitor,Sm TGR block,VACV mCherry inh,FMDV antiviral
CC(=O)c1ccc(N2CCN(C(=O)Cc3n[nH]c(=O)c4ccccc34)CC2)cc1,i,i,i,i,i,i
Cc1onc(-c2ccccc2Cl)c1C(=O)NCc1ccco1,i,i,i,45µM,i,nt
CCOC(=O)N1CCC(N2C(=O)c3ccc(C(=O)Nc4cccc(OC)c4)cc3C2=O)CC1,i,nt,i,i,nt,?
CCN(CC)c1nc(OCCNC(=O)Nc2ccccc2)nc(N(CC)CC)n1,i,11.2µM,i,i,nt,i
CCC(=O)N1CCN(c2ccccc2NC(=O)c2ccc([N+](=O)[O-])o2)CC1,-65,i,?,?,?,i
CCOc1ccc2nc(S(=O)(=O)NC(=O)C3(C)CCN3C(=O)c3cccc(F)c3)sc2c1 (configuration not stated),i,i,nt,nt,i,i
COc1cc(OC)c(-c2cc(C(=O)NCc3ccc(F)cc3)c3c(-c4ccccc4)[nH]nc3n2)cc1OC,-92.6,i,nt,i,?,i
CC(=O)C1=C(C)NC(C)=C(C(C)=O)C1c1ccccc1,i,i,i,nt,i,i
O=C1c2[nH]nc(-c3ccccc3)c2C(c2ccccc2)N1c1cccc(C(F)(F)F)c1 (configuration not stated),-108,?,nt,i,i,?
Cc1cc(C(=O)CSc2nnc(-c3ccccc3)o2)c(C)n1CC1COc2ccccc2O1 (configuration not stated),i,i,i,i,i[1.46 µM],?
CCOC(=O)Nc1ccc(S(=O)(=O)N2CCOCC2)cc1,i,nt,i,i,nt,i
CCOC(=O)c1nnn(-c2nc(OC)nc(N3CCCCC3)n2)c1-c1ccccc1,nt,nt,nt,i,nt,nt
CCOc1ccc(C(Nc2cccnc2)c2cc(Cl)c3cccnc3c2O)cc1 (configuration not stated),-94,?,?,0.32µM,?,i
O=C(c1ccccn1)N1CCN(S(=O)(=O)c2cccc(Br)c2)CC1,i,i,?,i,i,i
CS(=O)(=O)n1nc(OC(=O)c2cc(Br)ccc2Cl)cc1N,i,nt,i,5µM,nt,i
Cc1ccc(-c2onc3ccc(C=O)cc23)cc1,i,i,i,45µM,?,i
CCNc1sc(C(=O)c2cccs2)c(N)c1-c1nc2ccccc2s1,-80.4,i,5.01µM,i,i,i
CC1(c2ccc3ccccc3c2)NC(=O)N(CC(=O)N2CCN(Cc3ccc(C#N)cc3)CC2)C1=O (configuration not stated),nt,?,1.3µM,i,?,?
COc1cccc(C(=O)NC(=S)Nc2ccc(N(C)C)cc2)c1,i,i,i,16µM,i,i
O=C(Cn1c(=O)n(CC(=O)NCc2ccccc2)c2ccccc21)NCc1ccccc1,i,i,7.08µM,i,nt,i
COc1cccc(C(=O)NC2CC(=O)N(c3ccc4c(c3)OCCO4)C2)c1OC (configuration not stated),i,i,nt,i,i,i
CCc1ccc(-c2cc(C)no2)cc1S(=O)(=O)N1CCN(c2ccc(C(C)=O)cc2)CC1,?,i,6.3µM,i,i,?
Cc1cc(=O)c2cc(Br)ccc2[nH]1,?,nt,i,?,nt,i
C=Cc1ncc(OC)c2c1[nH]c1ccccc12,nt,?,?,i,?,16µM
O=C(CCCOc1ccccc1)Nc1ccc(Cl)cn1,-65,i,?,i,?,i
SMILES,HCMV inh,Vaccinia Venus,HCV inhibitor,Sm TGR block,VACV mCherry inh,FMDV antiviral
CC(C)OC(=O)Cn1c(-c2ccccc2)c(-c2ccccc2)nnc1=O,i,nt,i,i,nt,i
COc1ccc(NS(=O)(=O)c2ccc(C(=O)N3CCN(Cc4ccccc4)CC3)cc2)cc1,i,i,11µM,i,i,?
CC1CC(C)(C)CC2(C1)NC(=O)N(CC(=O)N1CCN(Cc3ccc(C#N)cc3)CC1)C2=O (configuration not stated),-84.2,i,1.41µM,i,?,?
CC(=O)N1CCN(c2ccc(NCc3ccc(-c4ccc(Br)cc4)o3)cc2)CC1,-80,nt,nt,nt,nt,?
COC(=O)[C@]12CCCCC=C1N(Cc1cccc3ccccc13)C(=O)[C@H](CC(=O)NCCC(C)C)C2,-61,i,nt,nt,i,i
CC(CC1C(C#N)=C(N)OC2=C1C(=O)CCC2)c1ccccc1 (configuration not stated),i,nt,?,1.3µM,nt,i
Clc1ccc(OCCCN2CCCCC2)c(Br)c1,i,i,?,i,i,i
COc1ccc(-c2cncnc2N)cc1OC,i,i,nt,nt,i,?
CCOc1ccc(CCNC(=O)c2cc(-c3ccccc3)c(N3CCOCC3)s2)cc1,i,i,?,nt,i,i
O=C(Cc1ccccc1F)N1CCC(c2nc3c(nnn3Cc3cccc(Cl)c3)c(=O)[nH]2)CC1,-62,i,nt,i,i,i
CCCOc1ccc(/C=C2/C(=O)ON=C2C)cc1OCC,i,i,i,i,i,?
CCc1cccc(NC(=O)CCN2C(=O)c3ccccc3Sc3ncccc32)c1,?,i,nt,44.7µM,i,i
COc1ccc(-c2noc(C3CCCN(C(=O)c4ccc(C)cc4)C3)n2)cc1 (configuration not stated),?,i,13µM,i,i,i
COc1ccc(CCN(C)C(=O)c2cc(S(=O)(=O)N3CCCCC3)ccc2Cl)cc1OC,i,i,?,i,i,?
O=C(O)c1cc(-c2ccco2)nn1-c1cccc(Cl)c1,i,i,i,63.1µM,i,i
COC(=O)c1cccn(CC(=O)c2ccc(Cl)cc2)c1=O,i,i,i,nt,i,i
Cc1ccc(NC(=O)c2ccc(F)c(S(=O)(=O)N3CCc4ccccc4C3)c2)cc1F,-68,i,nt,i,i,i
